# Pf growth 48h: Primary qHTS for delayed death inhibitors of the malarial parasite plastid, 48 hour incubation | P. falciparum luciferase growth in erythrocytes, 48 h | Potency, µM (top dose mostly 28.7 µM), without a hit: top-dose activity change, negative = inhibition, most hits filed as inhibitors | actives 5.9% (n = 310,000) | AID 504832, 2011; note: potency is the fitted concentration of half-maximal effect; % is set by controls: 0 for no effect and ±100 for the full control effect
#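 Luminescence readout; reporter = integrated firefly luciferase in P. falciparum. RBC culture at 2% hematocrit, 0.1% parasitemia final, 37 C/5% CO2; decreased signal taken as growth inhibition.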
# HCV inh: qHTS Assay for Inhibitors of Hepatitis C Virus (HCV); Huh7.5.1 HCVcc-Cre infection, luciferase reporter, 44 h; Potency, µM (doses to about 41.8 µM), for inactives: top-dose activity change, negative = inhibition, most hits filed as inhibitors; actives 3.4% (n = 340,000); note: potency is the fitted concentration of half-maximal effect; % is set by controls: 0 for no effect and ±100 for the full control effect
#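 Whole-lifecycle infectious HCVcc-Cre system; cells 1,000/well, compound then virus (~0.5 moi) added 4 h after plating, 44 h culture. Luciferase read 15 sec following 15 min substrate incubation, room temp.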
# Pf growth 96h: Primary qHTS for delayed death inhibitors of the malarial parasite plastid, 96 hour incubation; P. falciparum luciferase reporter growth, 96 h; Potency, µM (top dose mostly 28.7 µM), inactives show top-dose activity change, negative = inhibition, hits mostly inhibitors; actives 6.9% (n = 320,000); note: potency is the fitted concentration of half-maximal effect; % is set by controls: 0 for no effect and ±100 for the full control effect
#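 96 h incubation, 37 C, 5% CO2, of luciferase-reporter P. falciparum-infected RBCs (2% hematocrit, 0.05% parasitemia final) with test compounds; endpoint luminescence.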
# HCMV inh: qHTS Assay for inhibitors of the human cytomegalovirus (HCMV); activity change, negative = inhibition, % at 57.5 µM; HFF cells, HCMV-luciferase reporter, 72 h; stronger effect = lower value; actives 4.5% (n = 410,000); in the data active = activity change below about -60%; inconclusive = no clear call, values can overlap the other calls; inactive = above about -39%; note: % is set by controls: 0 for no effect and ±100 for the full control effect
#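 HFF cells seeded 16 h at 37C, treated with compounds, infected with luciferase-reporter HCMV at MOI 1 PFU/cell; luciferase read at 72 h post infection, normalized to buffer-only and Salinomycin controls.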
# SARS PLpro yeast: qHTS of Yeast-based Assay for SARS-CoV PLP | S. cerevisiae expressing SARS-CoV PLpro, growth rescue | Potency, µM (titrated, usually from 32.9 µM), inactives show top-dose activity, positive = growth rescue, actives largely listed as activators | actives 0.19% (n = 330,000) | AID 485353, 2010; calls by dose curve; note: potency is the fitted concentration of half-maximal effect; 0% is about no effect; nearly all actives have a fitted effect of over 55% in size
# Sm TGR inh: qHTS Assay for the Inhibitors of Schistosoma Mansoni Peroxiredoxins. actives 3% (n = 360,000). Potency, µM (top dose mostly 114 µM), inactives show at the top dose activity change, negative = inhibition, most hits filed as inhibitors. Schistosoma mansoni thioredoxin glutathione reductase (TGR), Q962Y6. purified TGR, DTNB reduction, TNB absorbance 405 nm; note: potency is the fitted concentration of half-maximal effect; % is set by controls: 0 for no effect and ±100 for the full control effect; nearly all actives have a fitted effect of over 60% in size
#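 TGR 20 nM + NADPH 100 uM (dispensed conc.), cpd preinc 15 min RT; start with NADPH (500 uM addition) then DTNB (15 mM addition). Kinetic TNB absorbance, 405 nm filter. Four-parameter Hill fit across titration.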
# The depositor's hits bear a star; u = inconclusive; x = no result given; [ ] = another dose, or the depositor's remark. Hits are enriched below; roughly 15% of the tested compounds scored in any of these assays. Unless noted, calls come from the whole dose curve; as a rule, active = well fitted curve in the direction sought with a large enough effect; inconclusive = small, poorly fitted or top-dose-only effect, or another doubt; inactive = no such curve, though single readings can be large; an effect the other way counts as inactive or inconclusive.
SMILES,Pf growth 48h,HCV inh,Pf growth 96h,HCMV inh,SARS PLpro yeast,Sm TGR inh
Cc1ccc(S(=O)(=O)N2CCN(CC(=O)N3CCOCC3)CC2)cc1,u,8%[8.37 µM],-4%,4,3%,1%
CC(C)Cc1ccc(-c2cc3nc(NCCCn4ccnc4)ccn3n2)cc1,x,x,x,56,x,x
CCCc1nnc2n1N=C(c1ccc(-c3cc(Cl)ccc3Cl)o1)CS2,24%,19%,2%,x,5%,2%
O=C(NNc1cc(Br)c(O)c(Br)c1)c1ccccc1,26%,23%,-23%,u,-1%,18µM*
CN(CCO)c1cccc2c1S(=O)(=O)N[C@@H](Cc1ccccc1)CO2,x,x,x,-1,x,x
CCOC(=O)c1c(-c2ccccc2Cl)csc1NC(=O)CSc1nc(C)cc(=O)[nH]1,-24%,23%,12µM*,u,20%,-12%
O=C(CSc1nnc(-c2ccco2)n1Cc1ccccc1)NC(=O)NCc1ccccc1,u,-29%,12µM*,16,-8%,0%
CCOC(=O)N1CCN(C(=O)Cn2nc(C)c3sc4ccccc4c3c2=O)CC1,u,16%,10µM*,12,-3%,10%
O=C(N/N=C/c1ccc[nH]1)c1c[nH]c2ccccc12,-15%,0.89µM*,-27%,-4,1%,-5%
Cc1cc(Br)ccc1NC(=O)CN(C)C(=O)C1CCN(c2ncnc3sc(C)c(C)c23)CC1,x,10µM*,x,-83*,x,x
CC(C)N1C(=O)C(O)(c2c[nH]c3ccccc23)c2ccccc21 (stereo not given),x,x,x,28,x,-8%
CCCC(NC(=S)NCC1CCCO1)C12CC3CC(CC(C3)C1)C2 (stereo not given),2.6µM*,11µM*,-1%,-93*,3%,-11%
COC(=O)c1ccc(Nc2ncnc3c2cnn3-c2ccccc2)cc1,x,x,x,-34,x,0%
COc1cccc(N2CC(NC(=O)C3CC3)CC2=O)c1 (stereo not given),x,x,x,-23,x,9%
Fc1cnc(Cl)nc1NC1CCCCC1,24%,7%,4.7µM*,3,-2%,5%
Cc1ccc(C(=O)Nc2ccc(S(=O)(=O)N3CCC(c4nc5ccccc5s4)CC3)cc2)cc1,x,x,x,-7,x,-11%
COc1ccc(OC)c(S(=O)(=O)Nc2cccc3ccc(O)cc23)c1,x,0%,x,-62*,x,x
Cc1ccc(NC(=O)CCN2CCN(C/C=C/c3ccccc3)CC2)cc1C,6.6µM*,-26%,89%,-22,-8%,7%
CC(=O)c1c(C)[nH]c(C(=O)OCc2ccccc2F)c1C,223%,18µM*,208%,u,0%,0%
CN1C(=O)c2ccccc2Sc2ccc(NC(=O)N3CCN(c4ccccc4)CC3)cc21,x,x,x,-76*,x,-30%
COc1ccc(C2CC(=O)C3=C(C2)NC(C)=C(C(=O)Nc2ccccc2C)C3c2coc3ccc(C)cc3c2=O)cc1OC (stereo not given),2.3µM*,u,u,-11,-20%,-31%
CCN1CCN(c2nc3c(c(=O)[nH]c(=O)n3C)n2CCSc2nc3ccccc3s2)CC1,x,-6%,22%,33,u,-26%
O=C1c2cccnc2C(=O)N1Cc1ccc(S(=O)(=O)N2CCN(c3ccccc3)CC2)cc1,33%,-8%,31%,-31,-5%,5%
Cc1ccc(S(=O)(=O)N(C)CCCC(=O)N2CCN(c3ccccn3)CC2)cc1,13µM*,u,x,u,u,-6%
CNC(=O)CSc1nnc(-c2ccco2)n1-c1cc(C)ccc1C,-14%,5%,12µM*,56,-1%,-5%
SMILES,Pf growth 48h,HCV inh,Pf growth 96h,HCMV inh,SARS PLpro yeast,Sm TGR inh
O=C(NN=Cc1ccccc1O)c1cccc([N+](=O)[O-])c1,x,7.9µM*,x,-97*,x,x
O=C(Nc1ccncc1)Nc1ccncc1,u,9%,31%,-18,0%,3%
O=C1C(Cl)=C(NCc2cccnc2)C(=O)c2ccccc21,9.3µM*,13µM*,8.3µM*,-28,-9%,45µM*
COc1cc(C2C3=C(CCCC3=O)Nc3[nH]n(-c4ccccc4)c(=O)c32)ccc1O (stereo not given),5.2µM*,u,u,-27,4%,u
Cc1cccc(C)c1NC(=O)c1ccc2c(c1)N(Cc1cccc(Cl)c1)C(=O)c1ccccc1S2=O (stereo not given),x,x,x,5,x,7%
Cc1ccc(CSc2nc3ccccc3c(=O)n2Cc2ccco2)cc1,13µM*,-13%,9.3µM*,2,-14%,u
CCCc1c(-c2ccc(Cl)cc2)ncn1Cc1ccccc1OC,x,x,x,-3,x,x
CCCC1=Nc2cc(C(=O)N3CCN(c4ccccn4)CC3)ccc2Sc2ccc(C)cc21,9.3µM*,11µM*,u,-38,-6%,-2%
Cc1ccccc1N1CCN(C(=O)c2ccccc2NC(=O)/C=C\C(=O)O)CC1,3%,7%,u,4,-9%,u
COc1ccc(N(CC(=O)NC2CCCC2)C(=O)c2ccc(C)s2)cc1OC,-11%,-22%,16%,-38,0%,0%
CCCn1c(=O)c(C(=O)NNC(=O)c2ccccc2Cl)c(O)c2ccccc21,20%,-17%,9%,19,3%,-9%
CC(C)Oc1ccc(N2CC(C(=O)Nc3ccc4c(c3)OCO4)CC2=O)cc1 (stereo not given),x,-17%,15µM*,18,1%,-30%
COCCNC(=O)c1cccc(OC2CCN(Cc3ccc(F)c(OC)c3)CC2)c1,4%,u,u,11,u,-3%
Cc1cccc(OCCn2c(-c3ccco3)nc3ccccc32)c1,u,u,u,16,2%,u
CCOC(=O)/C(C#N)=C/c1cc(C)n(-c2ccc(C)cc2)c1C,x,8.9µM*,-9%,68,-11%,0%
COc1cccc(NC(=O)N(C)C[C@@H]2OCc3cnnn3CCCC(=O)N([C@H](C)CO)C[C@@H]2C)c1,x,x,x,-15,x,x
Cn1ncc(N=Cc2c(O)ccc3ccccc23)c1C(=O)N1CCOCC1,x,7%,x,20,x,x
